High-throughput results: PubChem BioAssay, several laboratories
GALR2 ag: GALR2 (human) receptor agonism. actives 0.48% (n = 140,000). activation, % (no concentration beside the values). O43603. GALR2-expressing cells, agonist activation read-out; in the data active means activation above about 5%, passing the limit was not always enough;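 further: 0% = vehicle buffer wells and 100% = reference agonist at full effect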
GALR2 blocker: blocks the human galanin receptor 2; O43603; GALR2-expressing cells, antagonist mode; inhibition, % at 4 µM; actives 0.39% (n = 140,000); in the data active means inhibition above about 27%;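 further: cells stimulated with galanin 1-16 at roughly its EC80; 0% = agonist challenge control and 100% = basal control without agonist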
S1P2 agonist: S1P2 (human) receptor agonism | actives 0.46% (n = 97,000) | S1P2-expressing cell line, agonist reporter read-out | activation, % at 4.5 µM | O95136; in the data active means activation above about 16%;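 further: 0% = vehicle low control and 100% = maximal reference agonist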
Target sequence (O95136 whole entry, looked up): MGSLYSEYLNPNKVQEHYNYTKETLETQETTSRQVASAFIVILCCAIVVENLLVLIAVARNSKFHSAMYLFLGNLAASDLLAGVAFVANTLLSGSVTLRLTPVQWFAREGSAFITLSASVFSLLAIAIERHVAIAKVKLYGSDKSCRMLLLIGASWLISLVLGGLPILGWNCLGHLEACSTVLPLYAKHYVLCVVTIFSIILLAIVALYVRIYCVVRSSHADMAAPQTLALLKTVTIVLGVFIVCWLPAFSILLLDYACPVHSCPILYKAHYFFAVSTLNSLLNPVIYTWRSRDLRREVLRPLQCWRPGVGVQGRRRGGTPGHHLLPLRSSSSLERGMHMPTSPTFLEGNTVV
Mac1 fbg enh: enhancers of human CD11b/CD18 binding to fibrinogen; actives 0.07% (n = 93,000); K562 CD11b/CD18 adhesion to fibrinogen, ATPlite luminescence; activation, % at 10 µM;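 active means 10 µM primary screen giving 50% or more activity, confirmed by 40% or more on retest at that dose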
CD11b adhes inh: blocks human CD11b/CD18 adhesion to fibrinogen; AID 1497; inhibition, % at 10 µM; actives 0.54% (n = 93,000); P05107+P11215; K562 CD11b/CD18 adhesion to fibrinogen, ATPlite luminescence; Mn2+ added to activate the integrin;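 active means primary inhibition of 50% or more at 10 µM, then 40% or more on retest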
S1P2 antag: blocks the human S1P2 receptor | O95136 | cell-based S1P2 antagonist assay, inhibition at 5 uM | inhibition, % at 5 µM | actives 0.21% (n = 97,000); in the data active means inhibition above about 45%;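 further: CRE beta-lactamase reporter cells expressing human S1P2 stimulated with S1P; 0% = agonist at EC80 alone and 100% = agonist plus reference antagonist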
The depositor's hits bear a star; · = not tested or not shown. Most compounds without a hit are left out; they make up all but 1.5% or so of the library.

SMILES	GALR2 ag	GALR2 blocker	S1P2 agonist	Mac1 fbg enh	CD11b adhes inh	S1P2 antag
CN1CCN(Cc2nc3ccccc3c(=O)n2Cc2nc(-c3ccc4ccccc4c3)cs2)CC1	7.7*	11.0	·	3.2	36.4	·
O=C1C2CC=CCC2C(=O)N1c1ccc(NCCc2ccc(O)cc2)c([N+](=O)[O-])c1 (stereo unspecified)	-3.8	0.8	·	·	·	·
O=C(CN1CCN(S(=O)(=O)c2ccccc2)CC1)Nc1ccc2c(c1)CCC2	-0.7	-4.7	·	·	·	·
O=C(O)C1CC=CCC1C(=O)N1CCN(c2nc(-c3ccccc3)c3ccccc3n2)CC1 (stereo unspecified)	9.1	23.2	21.1*	-5.1	15.1	-16.2
CCSc1nc(-c2ccccc2)nc(C(Cl)Cl)n1	7.6*	-4.4	·	2.4	13.0	·
Cc1cc(OCC(=O)OCC(=O)Nc2cc(C(F)(F)F)ccc2N2CCOCC2)ccc1Cl	-0.9	-13.3	·	1.2	8.3	·
CCOC(=O)c1sc(NC(=O)c2cccnc2)c(C#N)c1C	-0.6	-9.0	1.6	-9.3	63.4*	-12.7
Cc1ccc2nc3c(cc(C#N)c(=O)n3CC3CCCO3)c(=O)n2c1 (stereo unspecified)	6.8*	-5.3	·	-5.7	-13.1	·
Cc1cc(/C=C(\C#N)C(=O)OCC(=O)Nc2ccc(OC(F)F)cc2)c(C)n1CC(C)C	-0.5	-15.2	·	2.2	50.7	·
c1ccc(-c2nc(N3CCNCC3)nc3ccccc23)cc1	7.8	13.3	20.4*	1.3	-37.3	-17.9
Cc1sc2ncnc(N(C)Cc3cccs3)c2c1C	-1.4	1.3	-2.0	0.5	33.6	3.2
O=C(OCC(=O)N1CCCCC1)c1cc(NS(=O)(=O)c2ccc(Cl)c([N+](=O)[O-])c2)ccc1O	-0.7	7.3	·	·	·	·
Cc1ccc(Nc2nc(-c3c(C)nc4ncccn34)cs2)cc1	-1.9	19.1	-9.0	·	·	11.4
COc1ccccc1OCCCCCc1c(C)n[nH]c1C	-1.7	14.9	-2.6	-7.7	61.9*	4.5
COc1ccccc1NC(=O)c1cc2ccc(O)cc2o/c1=N\O	0.6	0.3	-2.2	-3.1	-9.5	-1.5
CCn1cc(C(=O)NC(C)C23CC4CC(CC(C4)C2)C3)cn1 (stereo unspecified)	1.0	-3.6	·	·	·	·
Fc1ccc(Cn2ccc(-c3cnc(-c4ccccc4)s3)n2)cc1	-3.1	0.0	-7.2	-4.3	55.7*	-8.0
COc1ccc(OC)c(NC(=O)CN(c2ccc(C(C)C)cc2)S(=O)(=O)c2c(C)noc2C)c1	-1.5	-8.2	-8.3	5.9	-5.2	4.8
CCOC(=O)C1C(C)=C(Nc2ccc(OC)cc2)C(=O)N1c1ccc(OC)cc1 (stereo unspecified)	-1.0	5.6	·	·	·	·
O=C(O)CN1CCN(Cc2ccc(Cl)cc2)C1=O	-1.1	-6.6	·	·	·	·
CCCn1c2ccccc2c2nnc(SC(CC)C(=O)Nc3cc(C)on3)nc21 (stereo unspecified)	0.5	-5.8	29.7*	·	·	-37.5
CCOC(=O)c1c(C)n(C)c2ccc(OCC(O)CN(CC)CC)cc12 (stereo unspecified)	-2.2	13.4	-4.6	-0.2	-2.5	11.3
COc1cccc(N2CCN(c3c4c(nc5ncnn35)CCC4)CC2)c1	0.8	3.4	-4.1	-5.0	51.4*	-14.7
Cc1cc(C)c2nc3s/c(=C/c4ccccc4)c(=O)n3c2c1	-1.4	-7.0	-1.2	-4.8	56.8*	-17.9
CS(=O)(=O)NCc1nnc(SCC(=O)NC2CCCCC2)n1-c1ccc(F)cc1	-1.2	-5.7	102.8*	0.6	-18.7	11.4
SMILES	GALR2 ag	GALR2 blocker	S1P2 agonist	Mac1 fbg enh	CD11b adhes inh	S1P2 antag
Cc1nc2ccc(NC(=O)c3ccc(Cl)c(S(=O)(=O)N(C)c4ccccc4)c3)cc2s1	-2.2	0.8	·	·	·	·
CCC(Sc1nnc(-c2ccc(C)c(Cl)c2)n1CC)C(=O)Nc1nccs1 (stereo unspecified)	-1.5	8.6	·	-4.1	55.6*	·
CCN(CC)S(=O)(=O)c1ccc(Cl)c(C(=O)Nc2cc(C)nn2-c2ccccc2C(F)(F)F)c1	0.0	-1.6	·	-2.7	9.4	·
O=c1c2c(-c3ccco3)csc2nc(SCc2cn3cccnc3n2)n1-c1ccccc1	2.8	-29.2	20.0*	1.3	10.8	-40.4
COc1cccc(CNC(=O)CN(c2cc(C)cc(C)c2)S(=O)(=O)c2c(C)noc2C)c1	-0.9	7.5	109.2*	-3.3	-14.1	13.9
COC(=O)c1ccc(NC(=O)c2sc3nc(-c4ccccc4)cn3c2C)cc1	-2.9	12.1	-5.9	-4.5	38.8	46.9*
CCOC(=O)c1c(C)[nH]c(C(=O)CSc2nccc(C)n2)c1C	-1.2	5.7	·	·	·	·
N#CCC(CNc1ncc(C(F)(F)F)cc1Cl)OC(=O)c1ccc(Cl)cc1Cl (stereo unspecified)	-2.8	3.6	-1.8	10.0	-4.2	-4.1
CCCC(=O)Nc1nc(C)c(-c2csc(Nc3ccccc3OC)n2)s1	0.8	-21.2	-4.1	9.4	2.7	6.2
C/C(=N\OC(=O)c1ccc(OC(C)C)cc1)c1ccc(C)c(C)c1	-2.4	-8.9	-2.2	-5.8	65.6*	-3.5
CN1CCN(C(=O)CCc2nc3ccccc3n2-c2ccccc2)CC1	-0.8	-3.7	·	·	·	·
COc1ccc(C2=Nn3c(nnc3C3CCCCC3)SC2)cc1OC	1.9	-13.1	36.4*	7.1	-17.5	-88.4
CCCCNC(=O)c1sc(=S)n2c1[nH]c(=O)c1ccccc12	-3.0	-6.4	-4.5	-9.6	97.0*	-3.4
COc1cccc2cc(C(=O)NCC3CCCO3)c(=O)oc12 (stereo unspecified)	-0.4	16.2	-0.2	-1.1	-24.4	-18.8
CN1CCN(Cc2nc3ccccc3c(=O)n2Cc2nc(-c3ccccc3F)cs2)CC1	0.3	15.1	·	-1.7	-6.9	·
COC(=O)C1=CN(CCCN2CCCC2=O)C=C(C(=O)OC)C1c1ccccc1C(F)(F)F	19.6*	-3.6	20.0*	-1.7	-8.8	-11.2
CSc1nc2ccc(NS(=O)(=O)c3ccc(Cl)s3)cc2s1	-0.1	-14.1	-0.6	-11.9	81.6*	3.1
CCc1ccc(/C=C/C(=O)c2cc(Br)ccc(=O)c2O)cc1	-1.3	4.4	-3.4	-6.0	73.9*	-24.1
Cc1cccc(C)c1NC(=O)C(NC(=O)CN1C(=O)c2ccccc2C1=O)c1ccccc1 (stereo unspecified)	-1.2	2.9	·	15.6	25.9	·
CC1CN(Cc2ccccc2)c2ccccc2NC1=S (stereo unspecified)	-1.9	8.7	·	·	·	·
C/C=C(/C)C(=O)OC1c2c(ccc3ccc(=O)oc23)OC(C)(C)C1OC(C)=O (stereo unspecified)	0.0	-1.5	20.2*	·	·	-5.1
Cc1n[nH]c(=O)nc1N/N=C/c1ccc(O)c([N+](=O)[O-])c1	-1.0	8.6	·	·	·	·
CN(Cc1cccs1)c1ncnc2sccc12	-1.9	0.5	-3.9	-7.5	88.6*	20.5
COc1ccc(C(=O)c2sc3nc(-c4ccc(OC)cc4)ccc3c2N)cc1	-1.4	6.4	·	31.9	7.7	·
